# Laboratory results published in the supplement of paper PMC8253809.
# “And” between values parts separate entries of the source, which are not always exact repeats. Equal values may be shown once.
# What was measured:
# Experiment in all cases: growth inhibition (% activity, log2 RLU normalised to DMSO / staurosporine); higher = more growth inhibition
# Settings in all cases: 33 µM
# DIPGX29 = test system: DIPGX29 (H3.3 K27M diffuse intrinsic pontine glioma line)
# In short: (§1)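 Approved drugs, at a single final concentration of about 33 μM, were applied in triplicate to pHGG cell lines and H9-derived neural stem cells for 7 days at 37 °C, 5% CO2. The growth-inhibition value is the replicate median of log2-transformed CellTiter-Glo luminescence normalised per plate to % activity between solvent and positive control wells.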
# DIPGX37 = test system: DIPGX37 (H3.3 K27M diffuse intrinsic pontine glioma line)
# In short: as §1
# DIPGX7 = test system: DIPGX7 (H3.3 K27M diffuse intrinsic pontine glioma line)
# In short: as §1
# DIPGX9 = test system: DIPGX9 (diffuse intrinsic pontine glioma line)
# In short: as §1
# HGGX39 = test system: HGGX39 (paediatric high-grade glioma line)
# In short: as §1
# HGGX6 = test system: HGGX6 (H3.3 G34R paediatric high-grade glioma line)
# In short: as §1
# HNSC = test system: HNSC
# In short: as §1
# SUDIPGIV = test system: SUDIPGIV (diffuse intrinsic pontine glioma line)
# In short: as §1
# SUDIPGVI = test system: SUDIPGVI (diffuse intrinsic pontine glioma line)
# In short: as §1
# SUDIPGXIII = test system: SUDIPGXIII (diffuse intrinsic pontine glioma line)
# In short: as §1
Compound,growth inhibition (DIPGX29),growth inhibition (DIPGX37),growth inhibition (DIPGX7),growth inhibition (DIPGX9),growth inhibition (HGGX39),growth inhibition (HGGX6),growth inhibition (HNSC),growth inhibition (SUDIPGIV),growth inhibition (SUDIPGVI),growth inhibition (SUDIPGXIII)
O=C1NCC2(CCN(CCc3ccccc3)CC2)O1,0.324%,-0.568%,0.908%,1.98%,1.24%,0.472%,-0.511%,-1.95%,0.357%,0.871%
NNc1nncc2ccccc12,-0.649%,0.926%,-0.1%,1.44%,2.03%,0.883%,-1.94%,2.81%,-2.33%,-0.215%
Cc1ncc(C[n+]2csc(CCO)c2C)c(N)n1,0.631%,-0.256%,-1.44%,0.746%,1.92%,1.62%,-1.01%,-0.371%,0.498%,0.53%
CC1=NN(c2ccccc2)C(=O)C1,-3.36%,-1.06%,-0.361%,-0.407%,-0.249%,-3.17%,-4.84%,1.69%,-1.55%,-0.303%
CC(=O)O[C@]1(C(C)=O)CC[C@H]2[C@@H]3C[C@H](C)C4=CC(=O)CC[C@]4(C)[C@H]3CC[C@@]21C,-3.25%,0.463%,-0.594%,-0.287%,-4.12%,-0.715%,31.3%,-4.85%,-6.53%,4.79%
CCc1c(Cl)c(O)c(Cl)c(O)c1C(=O)O[C@H]1[C@H](O)[C@H](OC)[C@H](OC/C2=C\C=C\C[C@H](O)/C(C)=C/[C@H](CC)[C@@H](O[C@@H]3OC(C)(C)[C@@H](OC(=O)C(C)C)[C@H](O)[C@@H]3O)/C(C)=C/C(C)=C/C[C@@H]([C@@H](C)O)OC2=O)O[C@@H]1C,0.669%,2.16%,0.835%,-0.411%,9.09%,0.0636%,11.6%,3.19%,2.46%,0.498%
COc1ccccc1OCC(O)CN1CCN(CC(=O)Nc2c(C)cccc2C)CC1 (stereo not given),-3.85% and 2.95%,-0.299% and 2.63%,-1.1% and 4.84%,-2.23% and 2.88%,-2.5% and 3.07%,-1.8% and 1.36%,-2.11% and 14%,-2.68% and 2.7%,-1.9% and -0.296%,-2.34% and -1.26%
CCC(=O)OCC(=O)[C@@]1(OC(=O)CC)[C@@H](C)C[C@H]2[C@@H]3CCC4=CC(=O)C=C[C@]4(C)[C@@]3(Cl)[C@@H](O)C[C@@]21C,2.67%,-2.69%,1.9%,4.04%,3.24%,1.72%,0.321%,-1.55%,-0.46%,0.862%
COc1ncnc(NS(=O)(=O)c2ccc(N)cc2)c1OC,0.769%,2.24%,1.07%,2.03%,0.995%,1.53%,-1.3%,-0.0587%,-0.393%,1.69%
CO[C@H]1C[C@@H]2CC[C@@H](C)[C@@](O)(O2)C(=O)C(=O)N2CCCC[C@H]2C(=O)O[C@H]([C@H](C)C[C@@H]2CC[C@@H](O)[C@H](OC)C2)CC(=O)[C@H](C)/C=C(\C)[C@@H](O)[C@@H](OC)C(=O)[C@H](C)C[C@H](C)/C=C/C=C/C=C/1C,6.5%,0.955%,6.15%,16.4%,10.5%,10.3%,10.4%,4.5%,6.53%,0.792%
NCC1OC(OC2C(N)CC(N)C(OC3OC(CO)C(O)C(N)C3O)C2O)C(N)C(O)C1O (stereo not given),-1.38%,0.63%,0.452%,-1.1%,1.6%,-1.9%,30.8%,-0.143%,-4.48%,-1.57%
COc1ccc(-c2ccc3cc(C(=O)O)ccc3c2)cc1C12CC3CC(CC(C3)C1)C2,2.22%,0.00524%,1.73%,2.82%,2.84%,2.51%,1.43%,3.15%,-4.99%,1.39%
COc1cc([C@@H]2c3cc4c(cc3[C@@H](O[C@@H]3O[C@@H]5CO[C@@H](C)O[C@H]5[C@H](O)[C@H]3O)[C@H]3COC(=O)[C@H]23)OCO4)cc(OC)c1O,12.6%,4.92%,8.84%,24.1%,10.5%,9.51%,61.4%,38.2%,3.89%,5.92%
CN(C)CCC(c1ccc(Cl)cc1)c1ccccn1 (racemic),1.65%,2.71%,2.71%,1.38%,3.68%,0.339%,4.41%,1.92%,4.15%,-0.538%
C#C[C@]1(OC(C)=O)CC[C@H]2[C@@H]3CCC4=C[C@@H](OC(C)=O)CC[C@@H]4[C@H]3CC[C@@]21C,0.289%,0.452%,-1.67%,1.3%,-0.196%,0.0724%,1.57%,-1.23%,1.15%,1.62%
C[C@]12CC[C@@H]3c4ccc(O)cc4C[C@@H](CCCCCCCCC[S+]([O-])CCCC(F)(F)C(F)(F)F)[C@H]3[C@@H]1CC[C@@H]2O (stereo not given in full),0.0636%,0.16%,0.804%,-0.923%,8.06%,-1.09%,2%,-0.255%,-0.348%,2.55%
CC(C)CN(C[C@@H](O)[C@H](Cc1ccccc1)NC(=O)O[C@H]1CO[C@H]2OCC[C@H]21)S(=O)(=O)c1ccc(N)cc1,-2.82%,-0.683%,-0.244%,-0.934%,-1.58%,0.0431%,-4.53%,-3.11%,-1.79%,1.1%
N=S(=O)(O)Cc1noc2ccccc12,-1.43%,-1.83%,-1.41%,-1.19%,-0.682%,-1.72%,-4.88%,-1.71%,-4.93%,-0.253%
Cc1nc(Nc2ncc(C(=O)Nc3c(C)cccc3Cl)s2)cc(N2CCN(CCO)CC2)n1,8.3%,-3.6%,2.53%,12.4%,15.6%,10.8%,20%,-0.76%,2.41%,2.8%
O=c1cc[nH]c(=O)[nH]1,0.309%,2.71%,0.41%,1.11%,0.158%,0.91%,-1.21%,0.441%,1.23%,-16.8%
O=C1C(=O)c2ccccc2C(O)=C1C1CCC(c2ccc(Cl)cc2)CC1 (stereo not given),1.86%,-1.09%,2.26%,2%,1.71%,0.641%,2.01%,3.44%,2.48%,1.82%

Compound,growth inhibition (DIPGX29),growth inhibition (DIPGX37),growth inhibition (DIPGX7),growth inhibition (DIPGX9),growth inhibition (HGGX39),growth inhibition (HGGX6),growth inhibition (HNSC),growth inhibition (SUDIPGIV),growth inhibition (SUDIPGVI),growth inhibition (SUDIPGXIII)
CC(C)NCC(O)COc1ccc(COCCOC(C)C)cc1 (stereo not given),-3.23%,-0.456%,-0.461%,-0.782%,-1.74%,-3.85%,-7.27%,-3.11%,-2.42%,-1.46%
C[C@](N)(Cc1ccc(O)c(O)c1)C(=O)O,0.0946%,1.72%,-0.426%,-0.748%,-1.35%,-1.03%,0.654%,-0.812%,1.41%,-0.739%
CCN(CC)CCOC(=O)C1(C2CCCCC2)CCCCC1,-1.15%,-1.5%,-1.55%,-2.17%,-2.47%,-0.591%,-1.91%,-0.751%,-0.615%,0.956%
O=c1cc[nH]c(=S)[nH]1,1.29%,1.68%,2.17%,2.37%,0.218%,-1.78%,36.9%,1.67%,-6.46%,0.601%
CN(Cc1ccc(C(C)(C)C)cc1)Cc1cccc2ccccc12,1.43%,0.769%,0.907%,2.12%,3.22%,1.49%,0.815%,3.24%,3.2%,1.08%
CCN1CCCC1CNC(=O)c1cc(S(N)(=O)=O)ccc1OC (stereo not given),1.2%,3.95%,2.35%,1.38%,2.29%,0.912%,1.32%,0.319%,3.68%,0.786%
Nc1nc2[nH]cc(CCc3ccc(C(=O)N[C@@H](CCC(=O)O)C(=O)O)cc3)c2c(=O)[nH]1,1.3%,1.02%,2.83%,0.403%,-0.372%,-2.22%,-0.517%,2.12%,-1.22%,1.32%
Nc1ccc(/N=N/c2ccccc2)c(N)n1,-3.96%,-2.54%,0.481%,-3.38%,-1.17%,-3.08%,9.5%,-2.91%,-4.45%,1.45%
O=C(O[C@H]1CN2CCC1CC2)N1CCc2ccccc2[C@@H]1c1ccccc1,1.49%,-0.261%,-0.506%,-0.425%,1.75%,0.102%,-0.949%,-0.487%,1.06%,1.13%
Clc1ccc2c(c1)CCc1cccnc1C2=C1CCNCC1,-4.02%,-0.355%,-2.28%,-0.408%,0.308%,-1.66%,0.109%,-0.876%,-0.303%,0.814%
CCOC(=O)C1=C(C)NC(C)=C(C(=O)OCC)C1c1ccccc1/C=C/C(=O)OC(C)(C)C,5.9%,-3.39%,7.49%,4.68%,24.1%,2.24%,46.6%,12.7%,1.91%,7.34%
Cn1c([N+](=O)[O-])cnc1COC(N)=O,0.121%,3.86%,2.76%,0.536%,2.55%,-0.567%,7.72%,2.41%,2.16%,0.864%
CC[C@H]1OC(=O)[C@H](C)[C@@H](O[C@H]2C[C@@](C)(OC)[C@@H](O)[C@H](C)O2)[C@H](C)[C@@H](O[C@@H]2O[C@H](C)C[C@H](N(C)C)[C@H]2O)[C@](C)(OC)C[C@@H](C)C(=O)[C@H](C)[C@@H](O)[C@]1(C)O,-1.86%,0.02%,-2.66%,-0.349%,1.64%,0.562%,-3.32%,-2.12%,-0.602%,-13%
NC[C@@H]1O[C@H](O[C@H]2[C@@H](O)[C@H](O[C@@H]3[C@@H](O)[C@H](N)C[C@H](N)[C@H]3O[C@H]3O[C@H](CN)[C@@H](O)[C@H](O)[C@H]3N)O[C@@H]2CO)[C@H](N)[C@@H](O)[C@@H]1O,0.966%,0.68%,1.55%,0.402%,2.24%,-1.34%,20.2%,2.53%,-6.55%,-0.235%
C[C@]12CCC3=C4CCC(=O)C=C4CC[C@H]3[C@@H]1CC[C@@]2(O)CC#N,1.43%,-1.59%,-0.302%,0.24%,0.279%,-1.72%,0.249%,-0.958%,1.03%,0.668%
CCC(=O)OCC(=O)[C@@]1(OC(=O)CC)[C@@H](C)C[C@H]2[C@@H]3CCC4=CC(=O)C=C[C@]4(C)[C@@]3(F)[C@@H](O)C[C@@]21C,0.0157%,2.23%,0.0573%,4.05%,3.08%,1.77%,-4.87%,-0.108%,0.781%,1.98%
Nc1nc(N)nc(-c2cc(Cl)ccc2Cl)n1,-2.22%,-3.47%,-1.19%,-0.993%,-0.32%,0.13%,-4.65%,-1.63%,-0.709%,-0.715%
COc1cc2nc(N3CCN(C(=O)c4ccco4)CC3)nc(N)c2cc1OC,7.72%,-2.22%,1.17%,3.48%,-0.781%,18.9%,-0.602%,-3.54%,-4.38%,-1.72%
CCCc1cc(C(N)=S)ccn1,-2.06%,-0.994%,-2.65%,-1.15%,-0.973%,0.551%,-2.9%,-2.46%,-0.254%,0.671%
CC1(C)[C@H](C(=O)O)N2C(=O)C[C@H]2S1(=O)=O,2.32% and -0.376%,-0.186% and 1.2%,3.29% and 0.579%,2.15% and 2.67%,4.9% and 2.16%,1.21% and -0.215%,11.1% and 0.73%,1.62% and -0.448%,2.58% and 1.67%,0.364% and -0.373%
